The full list was thinned out, with hits kept by preference.
Lassa entry inh = qHTS for Inhibitors of binding or entry into cells for Lassa Virus; Lassa virus pseudotype entry inhibition, cell reporter; 1.2% of 300,000 active; AID 540256, 2011; Potency, µM (series often up to 37.9 µM), inactives show at the highest dose activity change, negative = inhibition, actives largely listed as inhibitors; calls by dose curve; tested in HEK293 cells; further: potency means the concentration at half of the fitted maximal effect; on the % scale 0 is the no-effect control and ±100 the full control effect; nearly all actives have a fitted effect of over 50% in size
Cycloheximide cs = Cycloheximide Counterscreen for Small Molecule Inhibitors of Shiga Toxin | cell reporter, cycloheximide protein synthesis inhibition counterscreen | max response, % | 12% of 300,000 active; in the data active means max response mostly above about 13%, no sharp cut-off; inactive means mostly below about 14%; further: read at 38.3 µM for the half of the compounds with a filed dose; 0% is about no effect
AMA1-RON2 inh = qHTS for Inhibitors of AMA1-RON; Towards Development of Antimalarial Drug Lead: Primary Screen; 0.2% of 360,000 active; AlphaScreen AMA1-biotinylated RON2 peptide binding; Potency, µM (series often up to 58.2 µM), inactives show top-dose activity change, negative = inhibition, actives largely listed as inhibitors; active means well fitted inhibition curve with a large enough effect; inconclusive means small, poorly fitted or top-dose-only effect; inactive means no such curve, though single readings can be large or run the other way;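 further: potency means the concentration at half of the fitted maximal effect; 0% = vehicle wells and -100% = peptide control; nearly all actives have a fitted effect of over 45% in size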
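AMA1 (3D7) with his tag at 25 nM final met compounds first, then biotinylated RON2 peptide at 25 nM; detection used donor plus acceptor beads, 10 µg/mL apiece, read by AlphaScreen after 30 min at room temperature.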
Shiga inhibitor = A qHTS for Small Molecule Inhibitors of Shiga Toxin | 9.2% of 290,000 active | Vero cells, Shiga toxin protein synthesis inhibition reporter | AID 2315, 2010 | inhibition, % at 38.7 µM; in the data active means inhibition mostly above about 28%, no sharp cut-off; inactive means mostly below about 43%; further: 0% is about no effect
Marburg entry inh = qHTS for inhibitors of binding or entry into cells for Marburg Virus. AID 540276, 2011. Potency, µM (series often up to 37.8 µM), for inactives: at the highest dose activity change, negative = inhibition, hits mostly inhibitors. 1.8% of 300,000 active. Marburg virus pseudotyped entry inhibition, cell reporter; calls by dose curve; tested in HEK293 cells; further: potency means the concentration at half of the fitted maximal effect; on the % scale 0 is the no-effect control and ±100 the full control effect
* = called active by the depositor; [ ] = another dose, or the depositor's remark.

Screening Cc1ccc(Nc2nc(-c3sc(NC(=O)c4ccc([N+](=O)[O-])cc4)nc3C)cs2)cc1 returned Cycloheximide cs 1, Shiga inhibitor -6 and Marburg entry inh 0%.
COC(=O)c1sccc1S(=O)(=O)N1CCCC(N(C)CCc2ccccn2)C1 (stereo not given) was read as Lassa entry inh -13%, Cycloheximide cs 0, AMA1-RON2 inh 4%, Shiga inhibitor 2 and Marburg entry inh 5%.
Cc1nc(C)c(-c2csc(Nc3ccccn3)n2)s1 was read as Cycloheximide cs 49*, AMA1-RON2 inh -10% and Shiga inhibitor 112*.
`CCOC(=O)COc1cnc2ccccc2n1` gave Lassa entry inh 8%, Cycloheximide cs 2, AMA1-RON2 inh 3%, Shiga inhibitor 13 and Marburg entry inh -4%[46.1 µM].
NC(=O)c1sc2nc(-c3cccs3)ccc2c1N was read as Cycloheximide cs 49*, AMA1-RON2 inh 11% and Shiga inhibitor 64*.
Screening CC(=O)Nc1cc(-c2cccc(F)c2)cn2c(-c3ccccc3)cnc12 returned AMA1-RON2 inh -17%.
COC(=O)c1ccc(N/C(C)=C/C(=O)c2ccc(C)o2)cc1 was read as Lassa entry inh 3%, Cycloheximide cs -3, AMA1-RON2 inh 2%, Shiga inhibitor -7 and Marburg entry inh 20%.
`CCOc1ccc(NC(=S)Nc2cc(C)[nH]n2)cc1` gave Lassa entry inh -4%, Cycloheximide cs 27*, AMA1-RON2 inh 54%, Shiga inhibitor 62* and Marburg entry inh -8%[46.1 µM].
COc1ccc(NCc2ccc([N+](=O)[O-])s2)cc1 was read as Lassa entry inh 5%, Cycloheximide cs 21*, AMA1-RON2 inh inconclusive, Shiga inhibitor 31 and Marburg entry inh 5%.
For Cc1nnc(SCCC(=O)Nc2ccccc2Cl)o1 the results were Lassa entry inh -11%, Cycloheximide cs -2, AMA1-RON2 inh -2%, Shiga inhibitor 5 and Marburg entry inh -3%.
Screening O=C(Nc1cc(-c2ccccc2)[nH]n1)c1ccccc1F returned Lassa entry inh inconclusive, Cycloheximide cs 42*, AMA1-RON2 inh 0%, Shiga inhibitor 105* and Marburg entry inh inconclusive.
`O=C(c1ccc(F)cc1)c1cc2ccc(O)cc2oc1=O` gave Lassa entry inh 8%[46.1 µM], Cycloheximide cs 12, AMA1-RON2 inh -9%, Shiga inhibitor 25 and Marburg entry inh inconclusive.
O=c1c2ccccc2nc(SCc2cn3ccsc3n2)n1-c1ccccc1F was read as Lassa entry inh inconclusive, Cycloheximide cs 30*, AMA1-RON2 inh -6%, Shiga inhibitor 41* and Marburg entry inh inconclusive.
`COc1ccc(NC(=S)NC(=O)C2CCC2)cc1` gave Cycloheximide cs 40*, AMA1-RON2 inh 7% and Shiga inhibitor 43*.
`CCCOC(=O)c1ccc(NC(=O)CCC(=O)OCC)cc1` gave Lassa entry inh 29%, Cycloheximide cs 29*, AMA1-RON2 inh 4%, Shiga inhibitor 79* and Marburg entry inh inconclusive.
`CCN(CC)CCn1c(NC(=O)c2ccccc2O)nc2ccccc21` gave Cycloheximide cs 26* and AMA1-RON2 inh 122%.
`NC(Cc1ccc(Oc2ccc(O)cc2)cc1)C(=O)O` (stereo not given) gave Lassa entry inh -12%, Cycloheximide cs -2, Shiga inhibitor -5 and Marburg entry inh -6%.
COc1ccc(O)c(-c2cc(-c3ccc(F)cc3)n[nH]2)c1 was read as Lassa entry inh 0%[46.1 µM], Cycloheximide cs 50*, AMA1-RON2 inh 38%, Shiga inhibitor 116* and Marburg entry inh inconclusive.
O=C(c1ccc(-c2cccc(Cl)c2Cl)o1)N1CCOCC1 was read as Lassa entry inh inconclusive, Cycloheximide cs 37*, AMA1-RON2 inh -12%, Shiga inhibitor 133* and Marburg entry inh inconclusive.
